Screening results (PubChem)
Rows were chosen to be rich in hits. Some 19% of all compounds tested hit in one or more screens of this group.
HT1080NT lethal: qHTS for induction of synthetic lethality in tumor cells producing 2HG: qHTS for the HT-1080-NT fibrosarcoma cell line; HT-1080-NT fibrosarcoma viability, CellTiter-Glo ATP luminescence, 48 h; Potency, µM (series often up to 46.1 µM), for the others: at the top dose activity, negative = less viability, hits mostly cytotoxic; 360,000 compounds, 1.6% hits; AID 686970, 2013;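 note: NT is the 2HG producing partner of a matched IDH1 knockdown line; potency is the fitted concentration of half-maximal effect; 0% = DMSO-treated cells and -100% = media-only wells without cells; nearly all actives have a fitted effect of over 55% in size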
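750 cells/well, RPMI + 5% FBS; 2 h settle, compound pin-transfer, 48 h at 37 degrees C. CellTiter-Glo 10 min RT, luminescence. Normalized to DMSO and media-only wells.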
IL1B secr inh: qHTS for Inhibitors of Inflammasome Signaling: IL-1-beta AlphaLISA Primary Screen; THP-1 LPS/ATP IL-1B secretion, AlphaLISA, 16 h; active compounds read low; activity change, % at 57.5 µM; 360,000 compounds, 4.7% hits; AID 743279, 2014; in the data active = activity change below about -50%; inconclusive = mostly about -30% to -49%
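Secreted IL-1B measured by AlphaLISA bead assay after 16 h compound exposure of THP-1 cells; compounds (final up to 57.5 uM) added 1 h before LPS (250 ng/mL) and ATP (1.25 mM) stimulation; lower signal means less secretion.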
DT40 TDP1 CPT: qHTS for Inhibitors of human tyrosyl-DNA phosphodiesterase 1 (TDP1): qHTS in cells in presence of CPT; Potency, µM (titrated, usually from 46.2 µM), for inactives: at the highest dose activity change, negative = growth inhibition, most hits filed as inhibitors; AID 686979, 2013; 420,000 compounds, 12% hits; chicken DT40 Tdp1-/-;hTDP1 cells + 20 nM CPT, ATP luminescence, 48 h; note: potency is the fitted concentration of half-maximal effect; nearly all actives have a fitted effect of over 55% in size
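Cell growth measured by CellTiter-Glo luminescence after a minimum 48 h, 37 C compound exposure with 20 nM CPT in Tdp1-knockout DT40 cells stably expressing hTDP1, seeded 400/well; qHTS titration format.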
HT1080 IDH1KD tx: qHTS for induction of synthetic lethality in tumor cells producing 2HG: qHTS for the HT-1080-IDH1KD cell line; HT-1080 IDH1 knockdown viability, ATP luminescence, 48 h; Potency, µM (doses to about 46.1 µM), for the others: top-dose activity, negative = toxicity, usual class: cytotoxic; 360,000 compounds, 2% hits;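 note: potency is the fitted concentration of half-maximal effect; 0% = DMSO wells and -100% = cell-free medium wells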
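IDH1KD HT-1080 cells, 750/well, RPMI + 5% FBS; compound pinned after 2 h settling; 48 h, 37 °C; CellTiter-Glo luminescence; % activity normalised to DMSO and no-cell wells; curves fitted, classed by r2 and efficacy.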
uPA surface inh: qHTS for Inhibitors of Cell Surface uPA Generation; cell surface uPA generation assay, qHTS; Potency, µM (highest dose often 38.3 µM), without a hit: at the highest dose activity change, negative = inhibition, hits mostly inhibitors; 330,000 compounds, 0.31% hits; AID 540303, 2011; active = well fitted inhibition curve with a large enough effect; inconclusive = small, poorly fitted or top-dose-only effect; inactive = no such curve, though single readings can be large or run the other way; tested in mouse RAW 264.7 cells; note: potency is the fitted concentration of half-maximal effect; nearly all actives have a fitted effect of over 55% in size
DT40 TDP1 no CPT: qHTS for Inhibitors of human tyrosyl-DNA phosphodiesterase 1 (TDP1): qHTS in cells in absence of CPT. 420,000 compounds, 15% hits. Potency, µM (top dose mostly 46.2 µM), without a hit: top-dose activity change, negative = growth inhibition, usual class: inhibitors. AID 686978, 2013. DT40 Tdp1-/- hTDP1 cells, no CPT, ATP luminescence, 48 h; note: potency is the fitted concentration of half-maximal effect; nearly all actives have a fitted effect of over 55% in size
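Chicken DT40 Tdp1-/- cells stably complemented with human TDP1 were seeded at 400 cells/well with DMSO in place of 20 nM camptothecin. After compound pinning, cells grew at least 48 hr at 37 °C; viability read by CellTiter-Glo luminescence.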
An asterisk follows results filed as active; ? = inconclusive; nt = not tested or not shown. Unless noted, calls come from the whole dose curve; as a rule, active = well fitted curve in the direction sought with a large enough effect; inconclusive = small, poorly fitted or top-dose-only effect, or another doubt; inactive = no such curve, though single readings can be large; an effect the other way counts as inactive or inconclusive. Unless noted, % is set by controls: 0 for no effect and ±100 for the full control effect.

SMILES	HT1080NT lethal	IL1B secr inh	DT40 TDP1 CPT	HT1080 IDH1KD tx	uPA surface inh	DT40 TDP1 no CPT
O=C(NCC1CCCO1)C(=O)N/N=C/c1c(F)cccc1Cl (stereo not drawn)	15%	16	-2%	19%	3%	-6%
FC(F)(F)COc1nc(OCC(F)(F)F)nc(N2CCN(c3ccccc3)CC2)n1	1%	-54*	-30%	-11%	11%	?
CCn1c(CSCc2ccc(C)cc2)n[nH]c1=S	5%	25	0%	7%	12%	?
C/C(=N\NC(=O)c1cccc(S(=O)(=O)N2CCOCC2)c1)c1ccc(OCC(=O)N(C)C)cc1	5%	13	13%	-13%	-2%	5%
COc1cccc(/C=C/C(=O)OCC(=O)c2c[nH]c3ccccc23)c1	-3%	24	-10%	-5%	-1%	1%
CCN1C(=O)[C@H]2[C@@H](c3ccc(SC4CCCCC4)c(OC)c3)N3CCCC[C@@]3(C(=O)OC)[C@H]2C1=O	-28%	0	?	?	-3%	23µM*
COc1ccccc1NC(=O)CN1CCC(n2nnc3cc(F)ccc32)CC1	-5%	-26	16µM*	-6%	10%	?
O=C(Cn1ncc2c([nH]c3ccccc32)c1=O)NCC1CCN(Cc2ccccc2F)CC1	12%	0	-17%	9%	-4%	-2%
Cc1ccc2c(C)c(C(=O)N(Cc3ccc(N(C)C)cc3)Cc3ccco3)oc2c1C	nt	nt	?	nt	nt	13µM*
CCN(CC(=O)Nc1ccccc1C(F)(F)F)C(=O)CCc1nc2sc3c(c2c(=O)[nH]1)CCCC3	-5%	-4	?	-5%	2%	16µM*
COc1cccc(N=C2SC(CC(=O)Nc3ccccc3)C(=O)N2Cc2ccccn2)c1 (stereo not drawn)	-19%	-63*	?	-15%	6%	?
CCOC(=O)c1c(NC(=O)COC(=O)c2ccc(Cl)nc2)sc(C)c1C	0%	19	-13%	-1%	nt	-23%
C=CCn1c(SCC(=O)NCC2CCCO2)nnc1-c1ccncc1 (stereo not drawn)	-6%	0	-5%	-4%	1%	-14%
C=CCNc1ncnc2c1ncn2[C@H]1CN(Cc2ccc(F)cc2)C[C@@H](CO)O1	?	19	?	1%	nt	?
O/N=C(/C[n+]1ccsc1)c1ccc(I)cc1	nt	nt	5µM*	nt	nt	3.5µM*
Cc1cccc(C(=O)N2CCC(N3CCN(Cc4ccc(F)cc4)C(=O)C3=O)CC2)c1	nt	nt	-4%	nt	nt	-18%
CCCCCC(=O)N1C[C@@H](n2cc(-c3ccc(F)cc3)nn2)[C@H](O)C[C@@H]1c1ccc(OC)cc1	18µM*	-29	?	?	nt	?
CCn1nc(NC(=O)c2ccccn2)c2cc3cccc(C)c3nc21	29%	16	?	26%	3%	18µM*
CCOc1ccccc1CNC(=O)c1oc2c(c1C)-c1[nH]ncc1CC2	nt	nt	16µM*	nt	nt	16µM*
Cc1ccc(C(=O)OCCn2cc(C#N)c(=O)[nH]c2=O)cc1	-3%	-7	?	-8%	-1%	-11%
COc1ccc(-c2nn3c(-c4ccccn4)nnc3s2)cc1OC	-6%	-51*	?	-7%	nt	-22%
Nc1c(C(=O)Nc2cccc(Cl)c2)sc2nc3c(cc12)CN(Cc1ccccc1)CC3	nt	nt	7.3µM*	nt	nt	15µM*
O=C(CCl)Nc1nc(-c2ccco2)c(-c2ccco2)s1	-8%	-3	?	-25%	-4%	?
COc1ccc([N+](=O)[O-])cc1COc1ccc2c(-c3ccccc3)cc(=O)oc2c1	1%	2	?	0%	-4%	-9%
Cc1ccccc1/C=C/C12NC(=O)CN1c1ccccc1C2(C)C (stereo not drawn)	-16%	1	-22%	-8%	3%	?
SMILES	HT1080NT lethal	IL1B secr inh	DT40 TDP1 CPT	HT1080 IDH1KD tx	uPA surface inh	DT40 TDP1 no CPT
C=CCn1c(SCC(=O)N2CCc3ccccc3C2)nc2sc(C)c(C)c2c1=O	-4%	-6	18µM*	1%	?	?
COc1ccc(NC(=O)COc2cccc3c2OC(C)(C)C3)cc1OC	-11%	0	21µM*	0%	?	13µM*
COc1cc(OC)cc(C(=O)NNC(=O)C2CCCC2)c1	3%	4	-3%	-17%	15%	-7%
COc1cc(NC(=O)Cn2ccsc2=N)cc(OC)c1	9%	-26	?	12%	5%	-21%
Cc1cc(C)nc(NC(=O)c2ccc(COc3ccccc3Cl)cc2)c1	-21%	-62*	18µM*	?	-2%	26µM*
CCOc1cc(C(=O)N2CCC(CC3CC(c4ccccc4)=NO3)(C(=O)NCc3ccc(OC)cc3)CC2)cc(OCC)c1OCC (stereo not drawn)	-2%	?	?	-2%	-17%	16µM*
NNC(=O)c1sccc1OCc1cccc(C(F)(F)F)c1	-6%	-3	21µM*	0%	-2%	?
O=C(C(Sc1ccccc1)c1ccccc1)N1CCN(c2ccccc2F)CC1 (stereo not drawn)	-14%	-9	?	-26%	4%	23µM*
CCOc1cc(C)nc(NCc2ccccc2)n1	-29%	16	23µM*	?	-9%	21µM*
